Read-out in assay [1]: Interleukin-6 (IL6), IL6 (gene 3569)
The assay can be described thus: BSK_CASM3C_IL6: BioMAP Diversity Plus: CASM3C Assay for Interleukin-6 (IL6) Biomarker Activity for (AID 2283040). As to conditions: primary human coronary artery smooth muscle cells; actives raise or lower the signal.

Read-out in assay [2]: Tissue plasminogen activator (tPA), PLAT (gene 5327)
As to the kind of experiment: BSK_BE3C_tPA: BioMAP Diversity Plus: BE3C Assay for Tissue plasminogen activator (tPA) Biomarker Activity (AID 2283041).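 On outcome: tPA level quantified by ELISA one day after compound addition.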 As to conditions: primary human bronchial epithelial cells; actives raise or lower the signal. The procedure, abridged: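 Using human lung primary bronchial epithelial cells, tPA was measured by ELISA 24 h after dosing; data fitted relative to DMSO.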

Read-out in assay [3]: Interleukin-8 (IL8), CXCL8 (gene 3576)
The assay can be described thus: BSK_CASM3C_IL8: BioMAP Diversity Plus: CASM3C Assay for Interleukin-8 (IL8) Biomarker Activity (AID 2283042).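 Further: IL-8 protein level quantified by ELISA.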 As to conditions: primary human coronary artery smooth muscle cells; actives raise or lower the signal.

Read-out in assay [4]: Human Leukocyte Antigen - DR isotype (HLADR), HLA-DRA (gene 3122)
As to the kind of experiment: BSK_CASM3C_HLADR: BioMAP Diversity Plus: CASM3C Assay for Human Leukocyte Antigen - DR isotype (HLADR) Biomarker Activity (AID 2283043).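 Further: cell-surface HLA-DR protein level quantified by ELISA.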 Particulars: primary human coronary artery smooth muscle cells; actives raise or lower the signal.

Read-out in assay [5]: Macrophage colony-stimulating factor (MCSF), CSF1 (gene 1435)
As to the kind of experiment: BSK_CASM3C_MCSF: BioMAP Diversity Plus: CASM3C Assay for Macrophage colony-stimulating factor (MCSF) Biomarker Activity (AID 2283044).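 Further: M-CSF protein amount quantified by ELISA after 24 h exposure.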 As to conditions: primary human coronary artery smooth muscle cells; actives raise or lower the signal.

Read-out in assay [6]: Low-density lipoprotein receptor (LDLR), LDLR (gene 3949)
As to the kind of experiment: BSK_CASM3C_LDLR: BioMAP Diversity Plus: CASM3C Assay for Low-density lipoprotein receptor (LDLR) Biomarker Activity (AID 2283045).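 Further: LDLR protein level on the cell surface quantified by ELISA.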 As to conditions: primary human coronary artery smooth muscle cells; actives raise or lower the signal.

Read-out in assay [7]: Monocyte Chemoattractant Protein-1 (MCP1), CCL2 (gene 6347)
As to the kind of experiment: BSK_CASM3C_MCP1: BioMAP Diversity Plus: CASM3C Assay for Monocyte Chemoattractant Protein-1 (MCP1) Biomarker Activity (AID 2283046).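 Further: MCP-1 level quantified by ELISA 24 h after dosing.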 Particulars: primary human coronary artery smooth muscle cells; actives raise or lower the signal.

Assay [8] can be described thus: BSK_CASM3C_Proliferation: Cell Proliferation Assessment in the BioMAP Diversity Plus: CASM3C Assay (AID 2283047).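 Further: sulforhodamine B total protein stain as relative cell number at 560 nm; sub-confluent cells exposed 48 h before staining; fitted both ways against DMSO so gain or loss of cell number.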 As to conditions: primary human coronary artery smooth muscle cells.
Read-out in assay [9]: Monokine induced gamma interferon (MIG), CXCL9 (gene 4283)
The assay can be described thus: BSK_CASM3C_MIG: BioMAP Diversity Plus: CASM3C Assay for Monokine induced gamma interferon (MIG) Biomarker Activity (AID 2283048).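 Further: MIG protein level measured by ELISA.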 As to conditions: primary human coronary artery smooth muscle cells; actives raise or lower the signal.

Read-out in assay [10]: serum amyloid A (SAA), SAA1 (gene 6288)
As to the kind of experiment: BSK_CASM3C_SAA: BioMAP Diversity Plus: CASM3C Assay for serum amyloid A (SAA) Biomarker Activity (AID 2283049).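 Further: SAA protein level quantified by ELISA.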 As to conditions: primary human coronary artery smooth muscle cells; actives raise or lower the signal.

Assay [11] can be described thus: BSK_CASM3C_SRB: Viability Assessment in the BioMAP Diversity Plus: CASM3C Assay (AID 2283050).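 Further: total protein by SRB staining as cytotoxicity measure in parallel cultures; cells exposed to compound for 24 h.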 As to conditions: primary human coronary artery smooth muscle cells.
Read-out in assay [12]: Thrombomodulin, THBD (gene 7056)
As to the kind of experiment: BSK_CASM3C_Thrombomodulin: BioMAP Diversity Plus: CASM3C Assay for Thrombomodulin Biomarker Activity (AID 2283051).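 Further: thrombomodulin protein level measured by ELISA 24 h after dosing.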 Particulars: primary human coronary artery smooth muscle cells; actives raise or lower the signal.

Read-out in assay [13]: Tissue Factor, F3 (gene 2152)
The assay can be described thus: BSK_CASM3C_TissueFactor: BioMAP Diversity Plus: CASM3C Assay for Tissue Factor Biomarker Activity (AID 2283052).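 Further: cell surface tissue factor protein level read by ELISA.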 Particulars: primary human coronary artery smooth muscle cells; actives raise or lower the signal.

Read-out in assay [14]: Interferon-gamma inducible Protein 10 (IP10), CXCL10 (gene 3627)
As to the kind of experiment: BSK_hDFCGF_IP10: BioMAP Diversity Plus: hDFCGF Assay for Interferon-gamma inducible Protein 10 (IP10) Biomarker Activity (AID 2283053). Particulars: primary human foreskin fibroblasts; actives raise or lower the signal. In a few lines: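 Chemical-treated human skin fibroblasts (primary) were sampled at 24 h for IP-10 by ELISA. Both increases and decreases relative to DMSO were scored.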

Read-out in assay [15]: Urokinase-type plasminogen activator receptor (uPAR), PLAUR (gene 5329)
As to the kind of experiment: BSK_CASM3C_uPAR: BioMAP Diversity Plus: CASM3C Assay for Urokinase-type plasminogen activator receptor (uPAR) Biomarker Activity (AID 2283054).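 Further: cell-surface uPAR protein level quantified by ELISA.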 Particulars: primary human coronary artery smooth muscle cells; actives raise or lower the signal.

Read-out in assay [16]: Vascular cell adhesion molecule 1 (VCAM1), VCAM1 (gene 7412)
As to the kind of experiment: BSK_CASM3C_VCAM1: BioMAP Diversity Plus: CASM3C Assay for Vascular cell adhesion molecule 1 (VCAM1) Biomarker Activity (AID 2283055).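 Further: VCAM-1 protein level quantified by ELISA on the cells.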 Particulars: primary human coronary artery smooth muscle cells; actives raise or lower the signal.

Read-out in assay [17]: Collagen III, COL3A1 (gene 1281)
The assay can be described thus: BSK_hDFCGF_CollagenIII: BioMAP Diversity Plus: hDFCGF Assay for Collagen III Biomarker Activity (AID 2283056). As to conditions: primary human foreskin fibroblasts; actives raise or lower the signal. In a few lines: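 Cells: human foreskin fibroblasts, primary. Dosing followed by 24 h incubation, then ELISA for collagen III. Both increases and decreases scored relative to DMSO.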

Read-out in assay [18]: Epidermal growth factor receptor (EGFR), EGFR (gene 1956)
The assay can be described thus: BSK_hDFCGF_EGFR: BioMAP Diversity Plus: hDFCGF Assay for Epidermal growth factor receptor (EGFR) Biomarker Activity (AID 2283057). As to conditions: primary human foreskin fibroblasts; actives raise or lower the signal. The procedure, abridged: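 Cell-based multiplexed assay in primary human foreskin fibroblasts. EGFR is read by ELISA 24 h after treatment and compared with DMSO controls.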

Read-out in assay [19]: Interleukin-8 (IL8), CXCL8 (gene 3576)
As to the kind of experiment: BSK_hDFCGF_IL8: BioMAP Diversity Plus: hDFCGF Assay for Interleukin-8 (IL8) Biomarker Activity (AID 2283058). Particulars: primary human foreskin fibroblasts; actives raise or lower the signal. The procedure, abridged:
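IL-8 levels from compound-treated primary human fibroblasts were read by ELISA at 24 h, with DMSO serving as baseline for bidirectional fitting.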

A short description of assay [20]: BSK_hDFCGF_Proliferation: Cell Proliferation Assessment in the BioMAP Diversity Plus: hDFCGF Assay (AID 2283059).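 Further: curves fitted for both rise and fall of signal versus DMSO baseline.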 Particulars: primary human foreskin fibroblasts. The procedure, abridged:
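Total protein read at 560 nm after 0.1% SRB staining of TCA-fixed human skin fibroblasts, […]. Activity is fitted in both directions relative to DMSO as baseline.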

Each structure is given as a SMILES string. Where “and” joins values, the source holds several entries; their conditions need not be identical. Identical values can stand only once. Where a structure was tested more than once in an assay, its records may differ in their call. Calls of active or inactive are those of the source. How the source made its calls: active means hit-call score of the fitted dose curve at least 0.9, where 1 is the maximum; inactive means score below 0.9.

For `O=S(=O)(OCCOC(F)(F)F)C(F)(F)F`, the outcome in [1], in assay [2], in [3], in assay [4], in assay [5] and in assay [6] was inactive. Besides, the result in [7], in [8], in assay [9], in assay [10], in assay [11] and in [12] was inactive. Further, the outcome in assay [13], in assay [14], in [15], in assay [16], in assay [17] and in assay [18] was inactive. Besides, the result in assay [19] and in [20] was inactive.

On to `C=C(C)C(=O)OCCC(F)(F)C(F)(F)C(F)(F)C(F)(F)C(F)(C(F)(F)F)C(F)(F)F`, for which the outcome in assay [1], in assay [2], in assay [3], in assay [4], in assay [5] and in assay [6] was inactive. In addition, the result in [7], in assay [8], in [9], in [10], in [11] and in assay [12] was inactive. Further, the result in assay [13], in assay [14], in [15], in [16], in [17] and in [18] was inactive. The result in assay [19] and in assay [20] was inactive.

Take `O=C(O)C=C(C(F)(F)F)C(F)(F)F`: the concentration at half-maximal activity (AC50) in assay [1] is 13.2 µM (active) and 1.37 µM (active); in assay [2], 8.7 µM (active) and 1.53 µM (active); in assay [4], 9.93 µM (active) and 597 nM (active); in assay [8], 30 µM (active); in [9], 27.4 µM (active) and 220 nM (active); in assay [16] it was 12.5 µM (active) and 5.23 µM (active). In addition, the half-maximal activity concentration (AC50) in assay [20] was 21.9 µM (active). The outcome in assay [3], in assay [5], in assay [6], in assay [7], in [10] and in [11] was inactive. In addition, the result in assay [12], in assay [13], in assay [14], in assay [15], in [17] and in [18] was inactive. The result in [19] and in assay [20] was inactive.

With `CC(C)(C)C(=O)CC(=O)C(F)(F)C(F)(F)C(F)(F)F`, the result in [1], in assay [2], in assay [3], in assay [4], in assay [5] and in [6] was inactive. The result in assay [7], in assay [8], in assay [9], in assay [10], in [11] and in [12] was inactive. For the same molecule, the result in [13], in [14], in [15], in assay [16], in assay [17] and in assay [18] was inactive. Also, the result in assay [19] and in assay [20] was inactive.

For the molecule `OCC(F)(F)C(F)(F)C(F)(F)F`, the result in [1], in [2], in assay [3], in assay [4], in [5] and in assay [6] was inactive. Also, the result in assay [7], in assay [8], in assay [9], in assay [10], in [11] and in assay [12] was inactive. Also, the outcome in assay [13], in assay [14], in assay [15], in assay [16], in [17] and in assay [18] was inactive. The result in [19] and in assay [20] was inactive.

In general, AC50 refers to the concentration at which the activity in the assay is half-maximal.

For the origin of these results see PubChem BioAssay (EPA / NIEHS).
